Among the data in publication PMC11006913 are binding signal values, retold here.

NKX3-2, sequence (P78367 192-278 P234S): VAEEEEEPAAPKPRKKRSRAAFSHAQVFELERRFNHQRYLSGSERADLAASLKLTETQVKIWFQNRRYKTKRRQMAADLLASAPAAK

The target of the first experiment is T1, NKX2-4 (Homo sapiens, UniProt Q9H2Z4 175-261, R246Q).
T1 sequence: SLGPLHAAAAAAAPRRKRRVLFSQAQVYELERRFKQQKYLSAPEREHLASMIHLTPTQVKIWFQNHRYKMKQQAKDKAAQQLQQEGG
Kind of experiment: PBM; 200 nM protein, PBS. Conditions: dsDNA, one strand shown.
With AAGTACTC, the binding signal was 13.2 upbm affinity estimate (log intensity, higher = more binding, comparable within an allelic series).

With CACTTGAC, the binding signal is 13.3 upbm affinity estimate (log intensity, higher = more binding, comparable within an allelic series).

As to ATTAAGTG, the binding signal is 13 upbm affinity estimate (log intensity, higher = more binding, comparable within an allelic series).

Consider AGCACTTA, for which the binding signal is 13.1 upbm affinity estimate (log intensity, higher = more binding, comparable within an allelic series).

Turning to ACACTTAA, the binding signal was 13.1 upbm affinity estimate (log intensity, higher = more binding, comparable within an allelic series).

As for AGTACTTA, the binding signal is 13.1 upbm affinity estimate (log intensity, higher = more binding, comparable within an allelic series).

CACTTAAA: the binding signal was 13.2 upbm affinity estimate (log intensity, higher = more binding, comparable within an allelic series).

For CAAGTGGC, the binding signal is 12.9 upbm affinity estimate (log intensity, higher = more binding, comparable within an allelic series).

Take GTACTTCA: the binding signal was 13.2 upbm affinity estimate (log intensity, higher = more binding, comparable within an allelic series).

In the case of CTCAAGTA, the binding signal was 13.3 upbm affinity estimate (log intensity, higher = more binding, comparable within an allelic series).

With AGTACTTG, the binding signal was 13 upbm affinity estimate (log intensity, higher = more binding, comparable within an allelic series).

In the case of ACAAGTGG, the binding signal was 13.2 upbm affinity estimate (log intensity, higher = more binding, comparable within an allelic series).

For CCACTTAA, the binding signal was 13.3 upbm affinity estimate (log intensity, higher = more binding, comparable within an allelic series).

For ATAAGTGG, the binding signal was 13.3 upbm affinity estimate (log intensity, higher = more binding, comparable within an allelic series).

As to AACCACTT, the binding signal is 13.2 upbm affinity estimate (log intensity, higher = more binding, comparable within an allelic series).

With CCACTTGA, the binding signal was 13.5 upbm affinity estimate (log intensity, higher = more binding, comparable within an allelic series).

In the case of CACTTATC, the binding signal was 13.2 upbm affinity estimate (log intensity, higher = more binding, comparable within an allelic series).

With AAGTACTT, the binding signal is 13.3 upbm affinity estimate (log intensity, higher = more binding, comparable within an allelic series).

ACACTTGA: the binding signal was 13.4 upbm affinity estimate (log intensity, higher = more binding, comparable within an allelic series).

As for CCCACTTA, the binding signal was 13.1 upbm affinity estimate (log intensity, higher = more binding, comparable within an allelic series).

With CCACTCAA, the binding signal is 13.1 upbm affinity estimate (log intensity, higher = more binding, comparable within an allelic series).

For GGTACTTA, the binding signal is 13.1 upbm affinity estimate (log intensity, higher = more binding, comparable within an allelic series).

As for AAGTGGCT, the binding signal was 13 upbm affinity estimate (log intensity, higher = more binding, comparable within an allelic series).

With AAGCACTT, the binding signal was 13.1 upbm affinity estimate (log intensity, higher = more binding, comparable within an allelic series).

AAGTGGAT: the binding signal was 12.9 upbm affinity estimate (log intensity, higher = more binding, comparable within an allelic series).

With AAGTGGAG, the binding signal was 12.8 upbm affinity estimate (log intensity, higher = more binding, comparable within an allelic series).

With AAGTGGTA, the binding signal is 12.9 upbm affinity estimate (log intensity, higher = more binding, comparable within an allelic series).

With ACCACTTG, the binding signal is 13.1 upbm affinity estimate (log intensity, higher = more binding, comparable within an allelic series).

Regarding CCACTTAG, the binding signal is 13.1 upbm affinity estimate (log intensity, higher = more binding, comparable within an allelic series).

Take GGCACTTA: the binding signal was 13.2 upbm affinity estimate (log intensity, higher = more binding, comparable within an allelic series).

As to ACTTAAGT, the binding signal is 13 upbm affinity estimate (log intensity, higher = more binding, comparable within an allelic series).

Take CCACTTAC: the binding signal is 13 upbm affinity estimate (log intensity, higher = more binding, comparable within an allelic series).

CACTTAAC: the binding signal is 13.1 upbm affinity estimate (log intensity, higher = more binding, comparable within an allelic series).

As to AAGTACCC, the binding signal is 12.9 upbm affinity estimate (log intensity, higher = more binding, comparable within an allelic series).

Turning to TAAGTGTA, the binding signal was 12.9 upbm affinity estimate (log intensity, higher = more binding, comparable within an allelic series).

As to GCACTTCA, the binding signal was 13.2 upbm affinity estimate (log intensity, higher = more binding, comparable within an allelic series).

For AACACTTA, the binding signal is 12.9 upbm affinity estimate (log intensity, higher = more binding, comparable within an allelic series).

For CACTTATG, the binding signal was 13.1 upbm affinity estimate (log intensity, higher = more binding, comparable within an allelic series).

Take GTACTTGA: the binding signal was 13.3 upbm affinity estimate (log intensity, higher = more binding, comparable within an allelic series).

With CACTTAAG, the binding signal was 13.2 upbm affinity estimate (log intensity, higher = more binding, comparable within an allelic series).

The target of the next experiment is T2, NKX2-6 (Homo sapiens, UniProt A6NCS4 118-204, F151L).
T2 sequence: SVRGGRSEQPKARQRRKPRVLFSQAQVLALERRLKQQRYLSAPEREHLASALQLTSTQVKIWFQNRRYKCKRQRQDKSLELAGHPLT
The experiment is described as follows: PBM; 200 nM protein, PBS. Conditions: dsDNA, one strand shown.
For AAGTACTC, the binding signal was 10.8 upbm affinity estimate (log intensity, higher = more binding, comparable within an allelic series).

CACTTGAC: the binding signal is 11.2 upbm affinity estimate (log intensity, higher = more binding, comparable within an allelic series).

On to ATTAAGTG, for which the binding signal is 11 upbm affinity estimate (log intensity, higher = more binding, comparable within an allelic series).

Consider AGCACTTA, for which the binding signal was 11.3 upbm affinity estimate (log intensity, higher = more binding, comparable within an allelic series).

As for ACACTTAA, the binding signal was 11.5 upbm affinity estimate (log intensity, higher = more binding, comparable within an allelic series).

Regarding AGTACTTA, the binding signal was 11.2 upbm affinity estimate (log intensity, higher = more binding, comparable within an allelic series).

Consider CACTTAAA, for which the binding signal was 11.4 upbm affinity estimate (log intensity, higher = more binding, comparable within an allelic series).

On to CAAGTGGC, for which the binding signal was 10.7 upbm affinity estimate (log intensity, higher = more binding, comparable within an allelic series).

Regarding GTACTTCA, the binding signal was 10.8 upbm affinity estimate (log intensity, higher = more binding, comparable within an allelic series).

Take CTCAAGTA: the binding signal is 10.8 upbm affinity estimate (log intensity, higher = more binding, comparable within an allelic series).

As to AGTACTTG, the binding signal is 10.8 upbm affinity estimate (log intensity, higher = more binding, comparable within an allelic series).

For the sequence ACAAGTGG, the binding signal was 10.8 upbm affinity estimate (log intensity, higher = more binding, comparable within an allelic series).

CCACTTAA: the binding signal is 11.5 upbm affinity estimate (log intensity, higher = more binding, comparable within an allelic series).

Take ATAAGTGG: the binding signal was 11.4 upbm affinity estimate (log intensity, higher = more binding, comparable within an allelic series).

AACCACTT: the binding signal is 10.9 upbm affinity estimate (log intensity, higher = more binding, comparable within an allelic series).

Take CCACTTGA: the binding signal is 11.5 upbm affinity estimate (log intensity, higher = more binding, comparable within an allelic series).

As for CACTTATC, the binding signal is 11.2 upbm affinity estimate (log intensity, higher = more binding, comparable within an allelic series).

Take AAGTACTT: the binding signal was 11.5 upbm affinity estimate (log intensity, higher = more binding, comparable within an allelic series).

For ACACTTGA, the binding signal is 11.4 upbm affinity estimate (log intensity, higher = more binding, comparable within an allelic series).

For CCCACTTA, the binding signal was 11.1 upbm affinity estimate (log intensity, higher = more binding, comparable within an allelic series).

For CCACTCAA, the binding signal is 10.7 upbm affinity estimate (log intensity, higher = more binding, comparable within an allelic series).

As to GGTACTTA, the binding signal is 11 upbm affinity estimate (log intensity, higher = more binding, comparable within an allelic series).

On to AAGTGGCT, for which the binding signal was 10.6 upbm affinity estimate (log intensity, higher = more binding, comparable within an allelic series).

Take AAGCACTT: the binding signal was 11 upbm affinity estimate (log intensity, higher = more binding, comparable within an allelic series).

AAGTGGAT: the binding signal is 10.7 upbm affinity estimate (log intensity, higher = more binding, comparable within an allelic series).

AAGTGGAG: the binding signal was 10.6 upbm affinity estimate (log intensity, higher = more binding, comparable within an allelic series).

For AAGTGGTA, the binding signal is 10.7 upbm affinity estimate (log intensity, higher = more binding, comparable within an allelic series).

Take ACCACTTG: the binding signal was 10.7 upbm affinity estimate (log intensity, higher = more binding, comparable within an allelic series).

Consider CCACTTAG, for which the binding signal was 11.1 upbm affinity estimate (log intensity, higher = more binding, comparable within an allelic series).

On to GGCACTTA, for which the binding signal is 11.4 upbm affinity estimate (log intensity, higher = more binding, comparable within an allelic series).

In the case of ACTTAAGT, the binding signal is 11.2 upbm affinity estimate (log intensity, higher = more binding, comparable within an allelic series).

With CCACTTAC, the binding signal was 11 upbm affinity estimate (log intensity, higher = more binding, comparable within an allelic series).

Consider CACTTAAC, for which the binding signal was 11.2 upbm affinity estimate (log intensity, higher = more binding, comparable within an allelic series).

AAGTACCC: the binding signal is 10.5 upbm affinity estimate (log intensity, higher = more binding, comparable within an allelic series).

Regarding TAAGTGTA, the binding signal is 10.9 upbm affinity estimate (log intensity, higher = more binding, comparable within an allelic series).

As to GCACTTCA, the binding signal is 11.1 upbm affinity estimate (log intensity, higher = more binding, comparable within an allelic series).

As to AACACTTA, the binding signal was 11.3 upbm affinity estimate (log intensity, higher = more binding, comparable within an allelic series).

Regarding CACTTATG, the binding signal is 11.2 upbm affinity estimate (log intensity, higher = more binding, comparable within an allelic series).

For the sequence GTACTTGA, the binding signal was 11.1 upbm affinity estimate (log intensity, higher = more binding, comparable within an allelic series).

Turning to CACTTAAG, the binding signal is 11.5 upbm affinity estimate (log intensity, higher = more binding, comparable within an allelic series).

Another experiment addresses NKX3-2 (Homo sapiens, UniProt P78367 192-278, P234S). Kind of experiment: PBM; 200 nM protein, PBS. Conditions: dsDNA, one strand shown.
In the case of AAGTACTC, the binding signal was 12.7 upbm affinity estimate (log intensity, higher = more binding, comparable within an allelic series).

Regarding CACTTGAC, the binding signal was 12.1 upbm affinity estimate (log intensity, higher = more binding, comparable within an allelic series).

Take ATTAAGTG: the binding signal was 12.7 upbm affinity estimate (log intensity, higher = more binding, comparable within an allelic series).

For the sequence AGCACTTA, the binding signal was 12.9 upbm affinity estimate (log intensity, higher = more binding, comparable within an allelic series).

For the sequence ACACTTAA, the binding signal is 12.7 upbm affinity estimate (log intensity, higher = more binding, comparable within an allelic series).

With AGTACTTA, the binding signal was 12.6 upbm affinity estimate (log intensity, higher = more binding, comparable within an allelic series).

Consider CACTTAAA, for which the binding signal was 12.7 upbm affinity estimate (log intensity, higher = more binding, comparable within an allelic series).

CAAGTGGC: the binding signal was 12.5 upbm affinity estimate (log intensity, higher = more binding, comparable within an allelic series).

Regarding ACAAGTGG, the binding signal was 12.6 upbm affinity estimate (log intensity, higher = more binding, comparable within an allelic series).

With CCACTTAA, the binding signal was 13.2 upbm affinity estimate (log intensity, higher = more binding, comparable within an allelic series).

For ATAAGTGG, the binding signal is 13.1 upbm affinity estimate (log intensity, higher = more binding, comparable within an allelic series).

As for AACCACTT, the binding signal is 12.9 upbm affinity estimate (log intensity, higher = more binding, comparable within an allelic series).

Consider CCACTTGA, for which the binding signal is 12.5 upbm affinity estimate (log intensity, higher = more binding, comparable within an allelic series).

As for CACTTATC, the binding signal was 12.7 upbm affinity estimate (log intensity, higher = more binding, comparable within an allelic series).
